Measurements reported in PubChem BioAssay (Tox21).
Values joined by “and” are separate entries in the source; they are usually repeats but may differ in a detail not shown here. Equal entries are not always repeated. Records with an inconclusive call do not appear. A call without a number means that no potency is given here. More than one record can exist for a structure, and the calls need not agree. Active and inactive are the calls of the source. Unless noted, the call rests on the fitted dose curve; in most records, active means well fitted curve in the direction sought with a large enough effect in the repeat runs; inconclusive means weak or mixed curves; inactive means no such curve, though single readings can be large; an effect the other way counts as inactive or inconclusive.

How the values were obtained:
[1] = qHTS assay to identify small molecule agonists of the peroxisome proliferator-activated receptor delta (PPARd) signaling pathway - cell viability counter screen (AID 743211); further: nearly all actives have a fitted effect of over 55% in size; further: potency means the concentration at half of the fitted maximal effect
Summary of the method: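 qHTS cell viability: PPARd-bla HEK293H; 17 h cpd, 37C; CellTiter-Glo, luminescence at 30 min RT.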

[2] = biological target: Peroxisome proliferator-activated receptor delta (Homo sapiens) (UniProt Q03181); assay: qHTS assay to identify small molecule agonists of the peroxisome proliferator-activated receptor delta (PPARd) signaling pathway (AID 743212; calls by dose curve)
Summary of the method: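 Tox21 library screened in GeneBLAzer PPARd UAS-bla HEK293H cells. After compound treatment at 37 C, a FRET-based beta-lactamase substrate was applied for 2 h and fluorescence recorded.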

[3] = qHTS assay to identify small molecule agonists of the farnesoid-X-receptor (FXR) signaling pathway - cell viability counter screen (AID 743218); further: nearly all actives have a fitted effect of over 45% in size; further: potency means the concentration at half of the fitted maximal effect
Summary of the method: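 Viability of FXR-bla HEK 293T cells is measured by ATP-based CellTiter-Glo luminescence following 16 h compound treatment at 37 C and a prior 2 h room-temperature beta-lactamase substrate step.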

[4] = qHTS assay to identify small molecule antagonists of the farnesoid-X-receptor (FXR) signaling pathway - cell viability counter screen (AID 743221; active means well fitted cell-killing curve with a large enough effect in the repeat runs, not every such curve was filed as active; further: nearly all actives have a fitted effect of over 50% in size; further: potency means the concentration at half of the fitted maximal effect)
Summary of the method: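 After a 5 h settling period, FXR-bla HEK 293T cells receive compound and chenodeoxycholic acid (50 uM final) and incubate 16 h at 37 C; CellTiter-Glo luminescence, read after 30 min at room temperature, reports cell viability.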

[5] = biological target: Vitamin D3 receptor (Homo sapiens) (UniProt P11473); assay: qHTS assay to identify small molecule agonists of the vitamin D receptor (VDR) signaling pathway (AID 743222; calls by dose curve)
Summary of the method: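 Fluorescence from cleaved LiveBLAzer B/G FRET substrate served as readout. VDR-bla cells had been treated 16 h at 37C with test compounds in DMSO, following a 4 h settling period, and substrate was loaded for 2 h at RT.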

[6] = biological target: Vitamin D3 receptor (Homo sapiens) (UniProt P11473); assay: qHTS assay to identify small molecule antagonists of the vitamin D receptor (VDR) signaling pathway (AID 743223; active means well fitted inhibition curve with a large enough effect in the signal ratio in the repeat runs, not every such curve was filed as active; the % refers to the signal ratio; further: potency means the concentration at half of the fitted maximal effect)
Summary of the method: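 Reporter line VDR-bla; stimulus 1alpha,25-(OH)2 vitamin D3, 3 nM final; compound co-addition, 16 h 37C/5% CO2; LiveBLAzer B/G substrate 2 h RT; fluorescence intensity.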

[7] = qHTS assay to identify small molecule agonists of the vitamin D receptor (VDR) signaling pathway - cell viability counter screen (AID 743224); further: nearly all actives have a fitted effect of over 50% in size; further: potency means the concentration at half of the fitted maximal effect
Summary of the method: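 Compounds were pin-transferred onto VDR-bla cells plated 4 h earlier; following 16 h incubation at 37C, cell viability was quantified by CellTiter-Glo luminescence after 30 min at room temperature.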

[8] = qHTS assay to identify small molecule antagonists of the vitamin D receptor (VDR) signaling pathway - cell viability counter screen (AID 743225); further: nearly all actives have a fitted effect of over 50% in size; further: potency means the concentration at half of the fitted maximal effect
Summary of the method: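 Parallel cytotoxicity test: VDR-UAS-bla HEK 293T, 3 nM (final) 1-alpha,25-dihydroxyvitamin D3 with test compound, 16 h, 37C. Endpoint is CellTiter-Glo luminescence in the same wells.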

[9] = qHTS assay to identify small molecule agonists of the endoplasmic reticulum stress response signaling pathway (AID 1159516; active means well fitted activation curve with a large enough effect in the signal ratio in the repeat runs, not every such curve was filed as active; the % refers to the signal ratio)
Summary of the method: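 Using a HeLa line with an ESRE-driven beta-lactamase gene, agonist activity was measured by FRET substrate fluorescence (460 and 530 nm emission) after cells were treated with compounds for 5 hr at 37 C and 5% CO2.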

[10] = qHTS assay to identify small molecule antagonists of the retinoid-related orphan receptor gamma (ROR-gamma) signaling pathway - cell viability counter screen (AID 1159520); further: nearly all actives have a fitted effect of over 50% in size; further: potency means the concentration at half of the fitted maximal effect
Summary of the method: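 Tet-on ROR gamma CHO cells were given compounds for 2 hr, then doxycycline hyclate at 1 uM final, and incubated 16 hr at 37 C. Viability was measured as ATP content by CellTiter-Glo luminescence.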

[11] = biological target: Nuclear receptor ROR-gamma (Homo sapiens) (UniProt P51449); assay: qHTS assay to identify small molecule antagonists of the retinoid-related orphan receptor gamma (ROR-gamma) signaling pathway (AID 1159521; further: nearly all actives have a fitted effect of over 50% in size; further: potency means the concentration at half of the fitted maximal effect)
Summary of the method: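 Decreased RORE-driven luciferase luminescence indicates antagonism. Tet-on RORγ CHO cells received compound, then 1 uM final doxycycline 2 h later; signal read after 16 h incubation.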

[12] = qHTS assay to identify small molecule agonists of the AP-1 signaling pathway - cell viability counter screen (AID 1159525; calls by dose curve; further: nearly all actives have a fitted effect of over 55% in size; further: potency means the concentration at half of the fitted maximal effect)
Summary of the method: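 Same-well cytotoxicity counter screen of the Tox21 10K library in ME-180 cells. The readout is ATP-dependent luminescence after 5 h compound treatment. Data are normalised to DMSO and tetra n-octyl ammonium bromide controls.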

[13] = qHTS assay to identify small molecule agonists of the AP-1 signaling pathway (AID 1159526; calls by dose curve)
[14] = biological target: Retinoic acid receptor RXR-alpha (Homo sapiens) (UniProt P19793); assay: qHTS assay to identify small molecule agonists of the RXR signaling pathway (AID 1159527; calls by dose curve; further: nearly all actives have a fitted effect of over 35% in size)
Summary of the method: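 16 hr incubation of compound-treated RXR-alpha-UAS-bla HEK 293T cells (2% charcoal-stripped FBS, 37 C) preceded a 2 hr room-temperature LiveBLAzer FRET substrate step and blue/green fluorescence measurement.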

[15] = qHTS assay to identify small molecule antagonists of the peroxisome proliferator-activated receptor delta (PPARd) signaling pathway - cell viability counter screen (AID 743213); further: nearly all actives have a fitted effect of over 50% in size; further: potency means the concentration at half of the fitted maximal effect
Summary of the method: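 In this counter screen, HEK293H cells carrying a UAS-beta-lactamase reporter are co-treated with test compounds and 300 nM L165041 (final) for 17 h at 37 C; cell viability is quantified by CellTiter-Glo luminescence.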

[16] = biological target: Peroxisome proliferator-activated receptor delta (Homo sapiens) (UniProt Q03181); assay: qHTS assay to identify small molecule antagonists of the peroxisome proliferator-activated receptor delta (PPARd) signaling pathway (AID 743215; active means well fitted inhibition curve with a large enough effect in the signal ratio in the repeat runs, not every such curve was filed as active; the % refers to the signal ratio;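 further: cells stimulated with agonist L165041 at 300 nM final during compound exposure; series mostly up to about 62 µM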)
Summary of the method: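 Plated HEK293H PPARd-bla cells rested 5 h at 37 C and 5% CO2. Compound, then agonist L165041 at 300 nM final, was added; 17 h at 37 C followed. Substrate loading, 2 h room temperature, fluorescence measured.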

[17] = biological target: Bile acid receptor (Homo sapiens) (UniProt Q96RI1); assay: qHTS assay to identify small molecule antagonists of the farnesoid-X-receptor (FXR) signaling pathway (AID 743217; active means well fitted inhibition curve with a large enough effect in the signal ratio in the repeat runs, not every such curve was filed as active; the % refers to the signal ratio)
Summary of the method: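 Screen of the Tox21 10K library in quantitative HTS format using FXR-UAS-bla HEK 293T reporter cells. Agonist chenodeoxycholic acid, 50 uM final, added with compounds; 16 h incubation at 37 °C; beta-lactamase FRET fluorescence measured.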

[18] = biological target: Bile acid receptor (Homo sapiens) (UniProt Q96RI1); assay: qHTS assay to identify small molecule agonists of the farnesoid-X-receptor (FXR) signaling pathway (AID 743220; active means well fitted activation curve with a large enough effect in the signal ratio in the repeat runs, not every such curve was filed as active; the % refers to the signal ratio)
Summary of the method: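 FXR-UAS-bla HEK 293T cells carrying a UAS-driven beta-lactamase reporter were plated for 5 h at 37C/5% CO2, then exposed to DMSO-dissolved Tox21 10K compounds for 16 h at 37C. A LiveBLAzer B/G FRET substrate was loaded for 2 h at room temperature before fluorescence reading.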

[19] = qHTS assay to identify small molecule agonists of the endoplasmic reticulum stress response signaling pathway - cell viability counter screen (AID 1159517; calls by dose curve; further: nearly all actives have a fitted effect of over 50% in size; further: potency means the concentration at half of the fitted maximal effect)
Summary of the method: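 In parallel with the ESRE reporter read, cytotoxicity was scored by CellTiter-Glo luminescence (30 min, room temperature) on HeLa ESRE-bla cells dosed for 5 hr.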

[20] = qHTS assay to identify small molecule agonists of the NFkB signaling pathway - cell viability counter screen (AID 1159515; calls by dose curve; further: nearly all actives have a fitted effect of over 55% in size; further: potency means the concentration at half of the fitted maximal effect)
Summary of the method: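 Parallel cytotoxicity counter screen in ME-180 cells carrying an NFkB-response-element beta-lactamase reporter, 2,000 cells/well. Compound exposure lasted 5 hr at 37 C, 5% CO2. Cell viability was quantified by CellTiter-Glo luminescence.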

Sequence of Peroxisome proliferator-activated receptor delta (Homo sapiens) (Q03181 whole entry, looked up): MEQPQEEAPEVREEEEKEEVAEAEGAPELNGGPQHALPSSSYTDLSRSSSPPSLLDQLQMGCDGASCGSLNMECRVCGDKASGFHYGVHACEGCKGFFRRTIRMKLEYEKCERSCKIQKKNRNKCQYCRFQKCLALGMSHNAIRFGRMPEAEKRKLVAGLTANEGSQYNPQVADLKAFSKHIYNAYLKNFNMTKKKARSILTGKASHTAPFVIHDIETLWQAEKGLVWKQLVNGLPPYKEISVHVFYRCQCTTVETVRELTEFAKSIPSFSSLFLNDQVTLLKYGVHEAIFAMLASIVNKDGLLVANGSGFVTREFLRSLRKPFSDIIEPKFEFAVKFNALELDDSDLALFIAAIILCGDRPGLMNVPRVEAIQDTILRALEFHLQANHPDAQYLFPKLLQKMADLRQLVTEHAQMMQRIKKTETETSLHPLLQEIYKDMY
Sequence of Vitamin D3 receptor (Homo sapiens) (P11473 whole entry, looked up): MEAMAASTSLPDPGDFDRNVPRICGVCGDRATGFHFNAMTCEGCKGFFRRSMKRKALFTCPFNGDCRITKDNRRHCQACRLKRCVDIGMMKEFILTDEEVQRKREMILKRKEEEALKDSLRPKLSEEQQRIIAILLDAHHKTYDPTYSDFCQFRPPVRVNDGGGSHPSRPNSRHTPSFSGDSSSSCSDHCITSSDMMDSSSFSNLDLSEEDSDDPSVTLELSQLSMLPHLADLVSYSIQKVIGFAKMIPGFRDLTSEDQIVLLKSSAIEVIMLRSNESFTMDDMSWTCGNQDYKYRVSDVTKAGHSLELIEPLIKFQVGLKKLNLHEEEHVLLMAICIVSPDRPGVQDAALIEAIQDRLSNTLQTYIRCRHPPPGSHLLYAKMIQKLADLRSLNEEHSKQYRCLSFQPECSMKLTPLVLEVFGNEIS
Sequence of Retinoic acid receptor RXR-alpha (Homo sapiens) (P19793 whole entry, looked up): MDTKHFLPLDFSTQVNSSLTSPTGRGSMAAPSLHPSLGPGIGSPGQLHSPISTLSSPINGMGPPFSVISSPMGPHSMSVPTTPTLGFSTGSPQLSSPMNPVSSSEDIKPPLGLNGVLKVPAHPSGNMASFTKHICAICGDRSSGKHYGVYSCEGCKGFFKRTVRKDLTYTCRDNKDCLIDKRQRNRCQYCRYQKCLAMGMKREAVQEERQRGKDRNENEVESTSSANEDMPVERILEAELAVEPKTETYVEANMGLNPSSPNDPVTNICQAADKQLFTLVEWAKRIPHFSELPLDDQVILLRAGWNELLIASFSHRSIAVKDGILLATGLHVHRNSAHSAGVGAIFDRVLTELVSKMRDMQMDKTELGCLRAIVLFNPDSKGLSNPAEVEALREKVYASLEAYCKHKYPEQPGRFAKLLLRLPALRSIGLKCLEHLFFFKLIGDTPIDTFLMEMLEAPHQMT
Sequence of Bile acid receptor (Homo sapiens) (Q96RI1 whole entry, looked up): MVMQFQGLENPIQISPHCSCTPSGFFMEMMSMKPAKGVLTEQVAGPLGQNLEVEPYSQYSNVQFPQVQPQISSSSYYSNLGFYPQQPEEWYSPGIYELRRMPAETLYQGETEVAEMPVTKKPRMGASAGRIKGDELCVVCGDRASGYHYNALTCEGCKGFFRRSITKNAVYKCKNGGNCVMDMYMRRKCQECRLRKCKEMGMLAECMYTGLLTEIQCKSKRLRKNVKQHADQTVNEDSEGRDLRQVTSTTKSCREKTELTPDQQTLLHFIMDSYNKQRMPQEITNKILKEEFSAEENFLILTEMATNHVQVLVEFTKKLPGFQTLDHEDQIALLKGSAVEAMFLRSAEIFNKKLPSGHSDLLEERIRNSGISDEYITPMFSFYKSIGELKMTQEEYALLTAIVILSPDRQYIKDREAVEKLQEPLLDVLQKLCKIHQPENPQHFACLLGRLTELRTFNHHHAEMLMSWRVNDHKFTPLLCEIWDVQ

Structure (SMILES)	Potency [1]	Potency [2]	Potency [3]	Potency [4]	Potency [5]	Potency [6]	Potency [7]	Potency [8]	outcome [9]	Potency [10]	Potency [11]	Potency [12]	Potency [13]	Potency [14]	Potency [15]	Potency [16]	Potency [17]	Potency [18]	Potency [19]	Potency [20]
CCC(N)(CO)CO	inactive	inactive	inactive	inactive	inactive	inactive	inactive	inactive	inactive	inactive	inactive	inactive	inactive	inactive	–	–	–	–	–	–
CCCC1O[C@@H]2C[C@H]3[C@@H]4CCC5=CC(=O)C=C[C@]5(C)[C@H]4[C@@H](O)C[C@]3(C)[C@]2(C(=O)CO)O1 (stereo partly drawn)	inactive	inactive	inactive	inactive	inactive	inactive	inactive	–	inactive	inactive	48.6 µM (active)	inactive	–	–	inactive	inactive	inactive	inactive	inactive	–
CCCCCCOC(=O)c1ccc(O)cc1	38.9 µM (active) and inactive	inactive	inactive	inactive	inactive	–	–	–	inactive	inactive	inactive	–	–	inactive	–	–	–	inactive	49 µM (active)	–
CCCCCCCCCCC=O	inactive	inactive	–	inactive	inactive	inactive	–	inactive	inactive	inactive	inactive	inactive	inactive	inactive	inactive	inactive	–	–	inactive	–
Cc1cc(N)c(S(=O)(=O)O)cc1Cl	inactive	inactive	inactive	inactive	inactive	inactive	inactive	–	inactive	inactive	inactive	inactive	inactive	inactive	inactive	inactive	–	–	inactive	–
Cc1ccc(O)c(C(C)(C)C)c1	21.8 µM (active) and inactive	inactive	24.5 µM (active) and inactive	43.6 µM (active)	inactive	13.8 µM (active)	–	21.8 µM (active)	inactive	inactive	inactive	–	–	inactive	27.5 µM (active)	–	–	–	inactive	–
C[n+]1ccn(Cc2ccccc2)c1	inactive	–	inactive	inactive	inactive	inactive	–	–	inactive	inactive	inactive	inactive	inactive	inactive	inactive	–	inactive	inactive	inactive	–
CSc1ccc(C(=O)c2[nH]c(=O)[nH]c2C)cc1	–	inactive	–	inactive	inactive	inactive	–	inactive	inactive	inactive	inactive	inactive	inactive	inactive	inactive	inactive	–	–	inactive	–
C/C=C(\C)C(=O)OCc1ccccc1	inactive	–	inactive	inactive	inactive	inactive	–	inactive	inactive	inactive	inactive	inactive	inactive	inactive	–	–	–	–	inactive	–
NNC(=O)c1cccc(C(=O)NN)c1	inactive	inactive	–	inactive	inactive	–	–	–	inactive	inactive	inactive	inactive	inactive	inactive	inactive	–	inactive	inactive	–	–
CCCCCCCC(=O)[O-].CCCCCCCC(=O)[O-].[Zn+2]	inactive	–	–	inactive	inactive	–	inactive	–	inactive	inactive	inactive	inactive	inactive	inactive	inactive	–	–	–	inactive	–
CC(=O)OCC(C)OC(C)=O (stereo not drawn)	inactive	inactive	–	inactive	inactive	inactive	inactive	inactive	inactive	inactive	inactive	inactive	inactive	inactive	inactive	–	inactive	inactive	inactive	–
NC(=NCCCCCCN=C(N)/N=C(\N)Nc1ccc(Cl)cc1)/N=C(\N)Nc1ccc(Cl)cc1	–	–	–	19.4 µM (active) and 43.4 µM (active)	–	–	–	35.3 µM (active) [middle of 4 runs]	inactive	54 µM (active) and 54.2 µM (active) and inactive	–	34.3 µM (active) and inactive	inactive	–	19.8 µM (active) [middle of 4 runs]	–	–	–	–	–
O=C(O)c1ccc(Cl)c(Cl)c1	inactive	inactive	inactive	inactive	inactive	inactive	–	–	inactive	inactive	inactive	inactive	inactive	inactive	inactive	–	–	inactive	inactive	–
C/C=C1/C(=O)C[C@H]2[C@@H]3CCC4=CC(=O)CC[C@]4(C)[C@H]3CC[C@]12C	–	–	inactive	inactive	–	–	inactive	inactive	–	–	–	inactive	inactive	–	inactive	–	–	–	–	inactive
c1ccc(CSCc2ccccc2)cc1	inactive	inactive	inactive	inactive	inactive	inactive	inactive	inactive	inactive	inactive	inactive	inactive	inactive	inactive	inactive	–	–	–	inactive	–
CCC(C)(C)C1CCCCC1OC(C)=O (stereo not drawn)	inactive	inactive	inactive	inactive	–	–	38.9 µM (active)	inactive	inactive	inactive	inactive	inactive	inactive	inactive	54.9 µM (active)	–	–	–	inactive	–
CCN(C(=O)N(CC)c1ccccc1)c1ccccc1	inactive	–	inactive	inactive	–	–	inactive	inactive	inactive	inactive	inactive	inactive	inactive	inactive	inactive	–	–	–	–	–
N#CC1(c2ccc(F)cc2)CCC(=O)CC1	inactive	inactive	inactive	inactive	inactive	inactive	inactive	–	inactive	inactive	inactive	inactive	inactive	inactive	inactive	–	inactive	inactive	inactive	–
CCCCCCCCCOC(=O)c1ccc(O)cc1	27.1 µM (active)	–	–	43 µM (active)	–	–	–	–	–	–	–	38.3 µM (active)	–	–	24.2 µM (active)	–	–	–	–	54.2 µM (active)
